± gives the standard deviation of the averaged measurements. About 5,400 targets were measured; listed, in parts, are those with the largest changes and a random draw of the rest.
Biological target: T1, FARSB (UniProt Q9NSD9)
T1 sequence (whole entry): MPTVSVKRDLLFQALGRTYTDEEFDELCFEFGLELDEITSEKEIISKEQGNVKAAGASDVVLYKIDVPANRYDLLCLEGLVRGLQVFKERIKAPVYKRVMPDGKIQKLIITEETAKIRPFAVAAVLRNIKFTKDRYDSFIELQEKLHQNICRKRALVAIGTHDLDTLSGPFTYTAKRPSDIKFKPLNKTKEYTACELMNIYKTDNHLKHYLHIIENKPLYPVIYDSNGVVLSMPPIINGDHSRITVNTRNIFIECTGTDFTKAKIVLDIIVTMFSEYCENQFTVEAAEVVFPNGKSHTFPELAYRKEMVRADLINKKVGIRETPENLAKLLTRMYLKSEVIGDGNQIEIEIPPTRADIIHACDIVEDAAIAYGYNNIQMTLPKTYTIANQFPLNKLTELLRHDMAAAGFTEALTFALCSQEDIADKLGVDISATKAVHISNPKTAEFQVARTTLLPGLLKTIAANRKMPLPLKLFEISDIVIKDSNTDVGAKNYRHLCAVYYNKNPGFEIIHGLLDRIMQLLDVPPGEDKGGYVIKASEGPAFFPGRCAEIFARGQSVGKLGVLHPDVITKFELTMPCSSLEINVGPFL
Assay: NP40-soluble protein abundance relative to vehicle (solubility fold change) (ratio); higher = more soluble protein in presence of GTP
Experimental: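 Solubility proteome profiling in Jurkat crude lysate. Lysate was treated with Mg-GTP (0.1-10 mM) for 10 min at room temperature and 3 min at 37 °C, then solubilised with 0.8% NP40 and benzonase, followed by ultracentrifugation. Proteins were quantified by TMT10 LC-MS/MS; the value is the NP40-soluble abundance relative to the NP40-processed vehicle, from 3 independent experiments.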

`Nc1nc2c(ncn2[C@@H]2O[C@H](COP(=O)(O)OP(=O)(O)OP(=O)(O)O)[C@@H](O)[C@H]2O)c(=O)[nH]1` [guanosine triphosphate] gave an NP40-soluble protein abundance (concentration: 0.1mM) of 1.05 ± 0.043, an NP40-soluble protein abundance (concentration: 0.5mM) of 1.06 ± 0.074 and an NP40-soluble protein abundance (concentration: 1mM) of 0.933 ± 0.035. It also gave an NP40-soluble protein abundance (concentration: 2mM) of 0.944 ± 0.091, an NP40-soluble protein abundance (concentration: 4mM) of 0.954 ± 0.064 and an NP40-soluble protein abundance (concentration: 6mM) of 0.925 ± 0.059. For the same compound, the NP40-soluble protein abundance (concentration: 8mM) was 0.875 ± 0.012 and the NP40-soluble protein abundance (concentration: 10mM) was 0.844 ± 0.057.
